Laboratory results reported in PubChem BioAssay (NCI).
Values joined by “and” are separate entries in the source; they are usually repeats but may differ in a detail not shown here. Equal values may be shown once. This is part of a sample that, as a whole, favours compounds with a hit. Of some 79,000 tested, about 15% had one in any assay. Active and inactive are the calls of the source. No stated cut-off is given here; in the data, active means growth inhibition above about 70%; inactive means the rest.

Assays:
[1] = NCI Yeast Anticancer Drug Screen. Data for the rad50 strain (AID 155);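 further: 0% = growth of vehicle-only cultures of the same strain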; conditions: S. cerevisiae rad50 strain growth inhibition; at 50.0 µM; hits give high values
How it was run: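 Yeast carrying a defined DNA repair defect were exposed to test compounds, and growth was compared with vehicle-treated controls to give percent inhibition.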

[2] = NCI Yeast Anticancer Drug Screen. Data for the mec2-1 strain (AID 157); conditions: S. cerevisiae mec2-1 strain, at 50.0 µM, hits give high values
How it was run: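 Compounds were applied to mec2-1 yeast cells. Their growth was then compared with that of vehicle-treated cultures to give growth inhibition.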

[3] = NCI Yeast Anticancer Drug Screen. Data for the sgs1 mgt1 strain (AID 161);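 further: 0% = growth of cultures given vehicle only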; conditions: S. cerevisiae sgs1 mgt1 strain, at 50.0 µM, hits give high values
How it was run: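 Compounds are added to genetically altered yeast, and growth is compared with cultures given vehicle alone to give percent inhibition.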

[4] = NCI Yeast Anticancer Drug Screen. Data for the cln2 rad14 strain (AID 165);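 further: 0% = growth equal to vehicle treated cultures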; conditions: S. cerevisiae cln2 rad14 strain, at 50.0 µM, hits give high values
How it was run: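 Strain: cln2 rad14 yeast, altered in cell cycle control and DNA damage repair. Read-out: growth inhibition vs vehicle.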

[5] = NCI Yeast Anticancer Drug Screen. Data for the bub3 strain (AID 167); conditions: S. cerevisiae bub3 mutant strain, at 50.0 µM, hits give high values
How it was run: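 Compounds were applied to a genetically altered yeast strain carrying a cell-cycle control defect. Growth inhibition was scored against vehicle-treated controls.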

[6] = NCI Yeast Anticancer Drug Screen. Data for the mlh1 rad18 strain (AID 175); conditions: S. cerevisiae mlh1 rad18 strain growth inhibition; at 50.0 µM; hits give high values
How it was run: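 A repair-deficient yeast strain is exposed to test compound, and growth is scored relative to vehicle-treated controls.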

Measured: growth inhibition

CC1(c2ccccc2)CCC(=O)NC1=O (stereo not given)
inactive: [1] 7.2% | [2] 19.6% | [3] 14.6% | [4] 32.5% | [5] 7.85% | [6] 38.6%

CCOC(OCC)c1ccccc1
inactive: [1] 7.95% | [2] -5% | [3] -4.95% | [4] -11.9% | [5] 6.6% | [6] 14.2%

CCN1CN(c2ccccc2)C2(CCN(CC(CC3OCCO3)c3ccc(F)cc3)CC2)C1=O (stereo not given)
inactive: [1] 28.5% | [2] 32.2% | [3] 51.9% | [4] 13.6% | [5] 47% | [6] 44.6%

C[n+]1ccccc1-c1ccc[n+](CCCC[n+]2cccc(-c3cccc[n+]3C)c2)c1
inactive: [1] -8.5% | [2] -1.8% | [3] -7.5% | [4] -25.6% | [5] -8.65% | [6] 20%

NC(Cc1cccc(F)c1)c1nn[nH]n1 (stereo not given)
inactive: [1] -7.6% | [2] 2.35% | [3] -0.1% | [4] -22.8% | [5] 1.65% | [6] -0.7%

Cc1cccc[c]1[Sb](=[O])([OH])[OH]
inactive: [1] 6.6% | [2] -10.2% | [3] -15.9% | [4] -7.35% | [5] -17.2% | [6] -2.7%

[NH-]C(CCC(N)=O)C(=O)O.[NH-]C(CCC(N)=O)C(=O)O.[Zn+2] (stereo not given)
inactive: [1] -23.1% | [2] -22.9% | [3] -27.1% | [4] 13.3% | [5] -26.6% | [6] -38.2%

O=C1CCP(c2ccccc2)(c2ccccc2)(c2ccccc2)O1
inactive: [1] 34.9% | [2] 11.8% | [3] 23.1% | [4] 25.7% | [5] 14.3% | [6] 7%

S=P(NNc1ccccc1)(NNc1ccccc1)c1ccc(Cl)cc1
active: [1] 75.4% | [3] 81.9% | [4] 82.3% | [6] 83.2%
inactive: [2] -33.1% | [5] 34.6%

NC(C(=O)[O-])C(=O)[O-].NC1CCCCC1N.[Pt+4]
inactive: [1] 7.35% | [2] -5.95% | [3] 5.75% | [4] -31.6% | [5] -17.9% | [6] -3.2%

Cc1ccc(C(=O)C2C(c3ccccc3)N2Cc2ccccc2)cc1 (stereo not given)
inactive: [1] 13.8% | [2] 7.85% | [3] 35.4% | [4] -10.3% | [5] 30.6% | [6] 14.7%

CCCCCCCCCCCC[C@@H](O)[C@H]1CC[C@H]([C@H](O)CCCC[C@H](O)CCCCC[C@@H](O)CC2=C[C@H](C)OC2=O)O1
inactive: [1] 10% | [2] -7.05% | [3] -20.8% | [4] -7.5% | [5] -1.65% | [6] -41.2%

CCOC(=O)C[CH2][Sn]([Cl])([Cl])[Cl]
inactive: [1] 17.4% | [2] 22.5% | [3] 21.1% | [4] 12.3% | [5] 4.3% | [6] 20.9%

CCC(C)(C)OC(=O)CCl
inactive: [1] -0.25% | [2] 1.25% | [3] 7.8% | [4] 5.2% | [5] 36.7% | [6] -5.15%

N#CCCCl
inactive: [1] -13.7% | [2] -1.9% | [3] 13.6% | [4] -23.4% | [5] -1.65% | [6] -19.8%

C1CCC(NC2CCCC2)C1
inactive: [1] 13.4% | [2] -0.5% | [3] 10.1% | [4] 11.7% | [5] -8.4% | [6] 5.45%

O=C(O)c1cccc(P(=O)(O)O)c1
inactive: [1] 14.3% and 9.3% | [2] -19.3% and -12.9% | [3] -5.25% and 17.4% | [4] 2.35% and 28.6% | [5] -4% and -10.6% | [6] 2.55% and -0.35%

ClCC1CCN(CCc2ccccc2)CC1
inactive: [1] -5.5% | [2] 13.8% | [3] 8.65% | [4] -36.6% | [5] -17.8% | [6] 9.65%

O=C1NC2(CCCCC2)C(=O)N1CCCCN(CCCl)CCCl
inactive: [1] 1% | [2] 9.8% | [3] 9.2% | [4] 5.2% | [5] 21.4% | [6] -5.85%

OC[CH2][Hg][I]
active: [1] 99.8% | [2] 99.8% | [3] 99.8% | [4] 99.8% | [5] 99.8% | [6] 99.8%

CSc1sc2ccccc2[s+]1
inactive: [1] -10.8% | [2] -5.4% | [3] -0.35% | [4] 10.6% | [5] 9.55% | [6] 3.35%

COP(=O)(OC)C1(C(C)(C)C)CO1 (stereo not given)
inactive: [1] -1.75% | [2] -4.9% | [3] 0.65% | [4] -23.1% | [5] -11.6% | [6] 0.5%

CC(=O)O[C@H]1CCC2[C@@H]3CCC4c5nonc5CC[C@]4(C)C3CC[C@@]21C (stereo not given in full)
inactive: [1] 28.4% | [2] 5.55% | [3] 22.9% | [4] 35.1% | [5] 27.6% | [6] 17.9%

CC([NH-])C[NH-].[Na+].[O]=[Co][O-] (stereo not given)
inactive: [1] 8.4% | [2] 11.9% | [3] 24.5% | [4] -21.6% | [5] -0.25% | [6] 10.3%

O=P(O)(O)c1ccccc1 (tested in a mixture with another compound)
inactive: [1] -28.9% | [2] -6.45% | [3] -15.2% | [4] -35.1% | [5] -31.9% | [6] 2.7%

CC1(C)CC(O)CC(C)(C)N1O
inactive: [1] 21.8% | [2] 15.8% | [3] 37% | [4] 22.2% | [5] 20.2% | [6] 16.4%

NC(N)=NCCN=C(N)N
inactive: [1] -2.7% | [2] -30.1% | [3] -29.6% | [4] -24.1% | [5] -53.2% | [6] -9.15%

O=C(NC1CC1)c1c(O)[nH]c(=S)[nH]c1=O
inactive: [1] -3% | [2] -8.2% | [3] -12.8% | [4] 16.6% | [5] -6.15% | [6] -17.1%

S=P(c1ccccc1)(N1CCOCC1)N1CCOCC1
inactive: [1] 7.8% | [2] -9.85% | [3] 7.65% | [4] -16.4% | [5] 13.4% | [6] -1.9%

NC(=O)NNC(=O)C(Cl)(Cl)Cl
inactive: [1] -0.45% | [2] -8.55% | [3] 5.6% | [4] -63.3% | [5] -4.65% | [6] -14.2%

Oc1ccc(Nc2c3ccc(Cl)cc3nc3ccc(-c4ccccc4)cc23)cc1CN(CCCl)CCCl
active: [1] 98.4% | [2] 98.7% | [3] 98.8% | [4] 98.3% | [5] 93.5% | [6] 97.5%

CCOC(=O)CC1=N/C(=N/C(=N)N[N+](=O)[O-])SC1
inactive: [1] 7.45% | [2] -5.3% | [3] 10.4% | [4] 7.6% | [5] 15.3% | [6] 16%

S=C(N/N=C/c1ccc(Cl)cc1)NC1CN2CCC1CC2 (stereo not given)
inactive: [1] -1.6% | [2] 9.6% | [3] -22.1% | [4] -15.8% | [5] -7.9% | [6] 11.7%

CC1(C)N=C(N)N=C(N)N1c1cccc(CCC(=O)Nc2ccc[n+](Cc3ccc(S(=O)(=O)F)cc3)c2)c1
inactive: [1] -1.3% | [2] -8.35% | [3] 13.4% | [4] -17.8% | [5] -9.55% | [6] -11.9%

O=C(O)CC(S)C(=O)O (stereo not given)
inactive: [1] -19.1% | [2] 10.4% | [3] -3.7% | [4] -38.3% | [5] -9.85% | [6] 14.6%

C[C@]12CCC(=O)C=C1CC[C@H]1[C@@H]3CCC(=O)[C@@]3(C)CC[C@@]12F
inactive: [1] -2.35% | [2] -6.1% | [3] 2.25% | [4] -31.8% | [5] -3.7% | [6] -5.75%

O=[As](O)(O)c1ccccc1
inactive: [1] 18.2% | [2] -7.1% | [3] 4.75% | [4] 4.65% | [5] -38.1% | [6] -15.7%

Nc1nc(N)n2c(N)nnc2n1
inactive: [1] -3.4% | [2] -19.4% | [3] -0.25% | [4] 1.5% | [5] 4.65% | [6] 13.7%

COc1ccc(NC(=O)C(=O)C(CC2C(=O)NC(=S)NC2=O)C(=O)c2ccc3ccccc3c2)c([N+](=O)[O-])c1 (stereo not given)
inactive: [1] -10.7% | [2] 1.35% | [3] 13.1% | [4] -30.1% | [5] 31.2% | [6] 3.5%

COC(=O)N/N=C(/CCN1CCCC1)CC(c1ccccc1)c1c(O)c2ccccc2oc1=O (stereo not given)
inactive: [1] 19.4% | [2] -4.45% | [3] 10% | [4] 9.2% | [5] 8.7% | [6] 14.9%
